PubChem BioAssay AID624354 (Sanford-Burnham Center for Chemical Genomics, 2012)
Where “and” joins values, the source holds several entries; their conditions need not be identical. Equal values may be shown once. Screen size: about 360,000 compounds; about 3,800 (1.1%) were called active. Shown is part of a subset that was picked to be rich in actives. Unmarked numbers belong to inactive results.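 The calls were made as follows: active = compounds causing at least 50% loss of cell viability in the single-dose screen, relative to plate controls; inactive = the rest.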

Assay: TRAIL-exposed caspase-8 expressing cell killing – NB7+C8 cells, ATPlite luminescence, TRAIL sensitizer project, primary screen (AID 624354)
Settings: at 10 µM, active compounds read high

| Structure (SMILES) | inhibition (viability loss, TRAIL sensitization) |
| --- | --- |
| COc1ccc(C2SCCN2S(=O)(=O)c2ccccc2)cc1OC (stereo not given) | 0.617% |
| Cc1c(C(=O)NCCN(C)C)oc2ccc(S(=O)(=O)N3CCCC3)cc12 | -7.61% |
| O=C(Nc1ccc(NC(=O)c2cccs2)cn1)c1ccco1 | 63% (active) |
| C[C@@H]1CN([C@H](C)CO)C(=O)CCCn2cc(nn2)CO[C@H]1CN(C)S(=O)(=O)c1ccc(Oc2ccccc2)nc1 | 2.33% |
| COc1ccc(C(CCN(Cc2ccc(OC)c(OC)c2)C(=O)CCl)c2ccccc2)cc1 (stereo not given) | 97.3% (active) |
| Cc1ccc2cc(CCNC(=O)c3ccc4c(c3)OCO4)c(=O)[nH]c2c1 | 1.68% |
| NC(=O)COc1ccc(/C=N/NC(=O)C2CCCN2S(=O)(=O)c2ccc(Cl)cc2)cc1 (stereo not given) | -8.47% |
| Cc1ccnc(NC(=O)CNC(=O)c2ccccc2)c1 | -13.7% |
| Cc1ccc(CN2CCN(Cc3cccc(C)n3)CC2CCO)cc1 (stereo not given) | 0.251% |
| O=C1CSC(c2ccc(Cl)cc2)N1 (stereo not given) | 0.721% |
| C=CCOc1ccc(/C=C2\SC(=S)N(CCC(=O)O)C2=O)cc1 | 56.9% (active) |
| COc1cc(/C=C2\Oc3ccc(C#Cc4ccc(O)cc4)cc3C2=O)cc(OC)c1 | 64.7% (active) |
| Cc1cc2cc3c(cc2nc1SCC(=O)Nc1c(C)cccc1C)CCC3 | 3.78% |
| CCCN1C(=O)C(NC(C)=O)c2cc(OC)ccc21 (stereo not given) | -4.35% |
| CNC(=S)N1N=C(c2ccccc2)CC1c1ccc(Br)cc1 (stereo not given) | 79.2% (active) |
| Cc1cc(Cl)c(S(=O)(=O)Nc2ccc3c(c2)OCCO3)cc1OCC(N)=O | 1.34% |
| COC(=O)N(NC(=O)C(O)(C(C)C)C(C)C)c1ccccc1 | 21.8% |
| CCCCC(O)(CCCC)C(=O)NN(C(=O)CCl)c1ccccc1 | 82.8% (active) |
| O=C(OC12CC3CC(CC(C3)C1)C2)c1ccc(NCc2cc(O)ccc2O)cc1 | 86.4% (active) |
| CN(C)c1nc(N)nc(CSc2nnnn2-c2cccc3ccccc23)n1 | 40.6% |
| CCN1CCCC1CNC(=O)Cn1cnc2ccc(S(=O)(=O)N3CCC(C)CC3)cc2c1=O (stereo not given) | 3.92% |
| Cc1ccc(NC(=O)CSCC(=O)N2CCOCC2)cc1 | -10.5% |
| O=C(O)CC(SCC(=O)Nc1ccc(Br)cc1)C(=O)O (stereo not given) | -3.72% |

| Structure (SMILES) | inhibition (viability loss, TRAIL sensitization) |
| --- | --- |
| Cc1nn(Cc2ccc(C(=O)N3N=C(C(F)F)CC3(O)C(F)F)cc2)c(C)c1[N+](=O)[O-] (stereo not given) | 0.592% |
| COc1ccc(CN2C[C@H]3CON(C)[C@H]3C[C@H]2c2ccc(-c3cccc(F)c3)cc2)cc1 | 17% |
| N#Cc1ccc(OCc2nnc(-c3ccc([N+](=O)[O-])cc3)o2)cc1 | -1.32% |
| O=C1OCCN1C(=O)[C@H]1[C@H](c2ccc(Cl)cc2)C(c2cccc(Cl)c2)=NN1c1ccc(Br)cc1 | -0.36% |
| N#CCCC(C#N)(c1cccnc1)N1CCOCC1 (stereo not given) | -12.1% |
| COc1ccc(NC(=O)c2ccc(C#CC(C)(C)O)cc2)cc1 | 0.194% |
| Cc1cc(Br)cn2c(Cc3ccccc3C(F)(F)F)c(-c3ccc(Cl)cc3)nc12 | 22.1% |
| Cc1cccc(CS(=O)(=O)c2ncc(Cl)c(C(=O)Nc3ccc(F)cc3)n2)c1 | 36% |
| Cc1ccc2nc(-c3ccc(Br)cc3)cn2c1 | 67.2% (active) |
| O=C(NCc1ccc(Cl)cc1)c1cc2c(nc3sccn32)s1 | 0.401% |
| Fc1ccc(-c2ccc(CNCc3ccccn3)o2)cc1Cl | 4.36% |
| Cc1cc(OC(=O)c2ccccc2Cl)ccc1N1C(=O)CCC1=O | 7.7% |
| CCOc1cc(N2CCOCC2)c(OCC)cc1NC(=O)COc1cccc2cccnc12 | 53.6% (active) |
| COCc1cc(=O)oc2cc(NS(=O)(=O)c3ccc(C)cc3)ccc12 | 2.58% |
| COc1ccc(CCNC(=O)c2c(C)nn(-c3ccccc3)c2Cl)cc1 | -4.85% |
| CCC(C)c1ccc(O)c(/C=N/O)c1 (stereo not given) | 51% (active) |
| O=C(N/N=C/c1cc([N+](=O)[O-])ccc1O)/C(=C\c1cccs1)NC(=O)c1ccccc1 | 41.5% |
| COc1ccc(NC(=O)c2cc(=O)[nH]c3ccccc23)cc1S(=O)(=O)N1CCOCC1 | -0.328% |
| CNC(=O)n1ccc(C(=O)N2CCCCC2)n1 | -8.01% |
| CCOc1ccc2nc(C(=O)N3CCCC(C)C3)sc2c1 (stereo not given) | 31.9% |
| COc1cc(SC)ccc1C(=O)Nc1cc(C)ccn1 | 67.3% (active) |
| Cc1ccc(C(=O)Nc2ccn(C)n2)cc1 | 14.4% |
| CC(C)(C)CC(=O)Nc1nc(C(N)Cc2ccc(C(F)(F)F)cc2)cs1 (stereo not given) | -0.292% |

| Structure (SMILES) | inhibition (viability loss, TRAIL sensitization) |
| --- | --- |
| N#Cc1ccccc1NC(=O)c1ccc2c(c1)OCO2 | 0.697% |
| Cc1ccccc1C1CC(c2cccs2)=NN1S(C)(=O)=O (stereo not given) | 1.64% |
| COC(=O)c1ccc(C2C3=C(Nc4nnnn42)c2ccccc2OC3)cc1 (stereo not given) | -2.52% |
| CC(=O)Nc1c(-c2ccc(C)cc2)nc2ccc(Cl)cn12 | -3.92% |
| CCCCc1cc(=O)oc2cc(C)cc(OCc3nn[nH]n3)c12 | 10.2% |
| O=C(NCCc1ccccc1Cl)C1CCC(=O)N(CCCc2ccccc2)C1 (stereo not given) | 6.8% |
| O=C(c1cc2c(s1)CCC2)N1CCN(c2ccccc2)CC1 | -1.76% |
| C/C(=N\OC(=O)c1ccccc1)c1c(C)nc2cc(C)ccn12 | -6.57% |
| Nc1nc(NC(=O)/C=C/c2ccccc2)nn1-c1ccccc1 | 15% |
| O=C(Cn1c2[n+](c3ccc(C(F)(F)F)cc31)CCCCC2)Nc1c(F)cccc1F | 3.77% |
| COc1ccc(-n2nnnc2-c2nc3ccccc3s2)cc1 | 64.4% (active) |
| CC1(C(=O)NS(=O)(=O)Cc2cccc(Cl)c2)CCN1C(=O)Cc1ccc(Cl)cc1Cl (stereo not given) | -0.832% |
| CCOC(=O)c1[nH]c(C)c(C(=O)OCC(=O)N2c3ccccc3CC2C)c1C (stereo not given) | 6.75% |
| COc1ccc(-c2nc(-c3ccccc3)no2)c(OC)c1 | 83% (active) |
| COc1cccc(C(=O)N/N=C(\C)c2cccc(NC(=O)c3ccc(F)cc3)c2)c1OC | 16.9% |
| Cc1ccccc1CS(=O)(=O)CC1(O)CCN(C(=O)c2cccc(C(F)(F)F)c2)CC1 | 8.2% |
| CCOc1ccc(S(=O)(=O)N2CCC(c3ccccc3)CC2)cc1C(=O)O | -3.46% |
| COc1cc(C(=O)N2CCOC23CCN(Cc2ccccc2)CC3)cc(OC)c1OC | -0.803% |
| COc1ccc(OC)c(Cc2cnc3nc(N)nc(N)c3c2C)c1 | 84% (active) |
| O=C(CCNC(=O)c1ccc(Br)cc1)Nc1cccc(S(=O)(=O)N2CCCCC2)c1 | 5.98% |
| CCOC(=O)C1=C(c2ccccc2)N=C2SCC(=O)N2C1c1ccc(O)c(OC)c1 (stereo not given) | -13.7% |
| CCCNC(=O)C1(C)CCN1C(=O)Cc1ccc(-c2ccccc2)cc1 (stereo not given) | 5.54% |
| CC(C#N)OC(=O)c1cccnc1SCC(=O)Nc1ccc2c(c1)OCO2 (stereo not given) | 4.56% |

| Structure (SMILES) | inhibition (viability loss, TRAIL sensitization) |
| --- | --- |
| COc1ccc(-c2noc(CNC(=O)C(C)Oc3ccccc3)n2)cc1 (stereo not given) | -4.7% |
| COc1ccc(CC(N)c2csc(NC(=O)NC(c3ccccc3)c3ccccc3)n2)cc1 (stereo not given) | 44.6% |
| COc1cc(SC)ccc1C(=O)Nc1nc(C)cs1 | 92.9% (active) |
| O=c1c(-c2ccc(Cl)cc2)[n+]([O-])c2ccccc2n1OCc1nc2ccccc2[nH]1 | -24.1% |
| CC(C)(C)NC(=O)C(CCc1ccccc1)n1c(=O)c(-c2ccccc2)nc2ccccc21 (stereo not given) | -2.69% |
| Cc1cccc(C(=O)OC(C)C(=O)NC2CCCc3ccccc32)c1O (stereo not given) | 12.2% |
| c1ccc(-n2ncc(-c3nn[nH]n3)n2)cc1 | 8.97% |
| COCCN(C(=O)CSCc1ccc(C)cc1)c1c(N)n(CC(C)C)c(=O)[nH]c1=O | -0.426% |
| COc1ccc(N(C(=O)c2ccc(C)cc2)S(=O)(=O)c2cccs2)cc1 | -2.28% |
| CCCCN(CC)C(=O)CN(C)S(=O)(=O)c1cccc2nsnc12 | 4.95% |
| O=C(N/N=C/c1ccccc1O)/C(=C/c1ccccc1)CCO | 51.4% (active) |
| CC(=O)c1sc(N)nc1C | -3.29% and -3.98% |
| COc1cccc(CNC(=O)C2CCCN(S(=O)(=O)N3CC(C)CC(C)C3)C2)c1 (stereo not given) | -1.49% |
| Cc1nc2ccccc2c(C)c1C(=O)c1ccc(F)cc1 | 2.13% |
| COc1cccc(C(NC(C)=O)c2nc(-c3ccccc3OC)cs2)c1 (stereo not given) | 2.76% |
| C#CCNc1ccc(C(=O)OCC)cc1 | 3.56% |
| CN(C)CCNC(=O)c1cccc(-c2cnc3c(NC=O)cc(-c4cccc(C(F)(F)F)c4)cn23)c1 | 59.1% (active) |
| Cn1c(=NC(=O)c2ccco2)sc2cccc(F)c21 | 47.7% |
| COC(=O)c1cc(NS(=O)(=O)c2ccc3c(c2)c(=O)n(C)c(=O)n3C)cc(C(=O)OC)c1 | 15.9% |
| CC[C@H](C)[C@@H](C(=O)N1CCNCC1)n1cc([C@@H](N)Cc2ccc(O)cc2)nn1 | -6.33% |
| Cc1ccc(C(=O)NNC2=Nc3cc([N+](=O)[O-])ccc3OC2)cc1 | -18% |
